Reference: PubChem BioAssay (EPA / NIEHS)
Inconclusive results are not listed. The source made the active and inactive calls. The calls were made as follows: active = hit-call score of the fitted dose curve at least 0.9, where 1 is the maximum; inconclusive = response in the unintended direction; inactive = score below 0.9.

Assay: ATG_M_19_TRANS: Attagene TRANS-FACTORIAL HepG2 Assay for M19 Transcription Factor (Internal Marker) (AID 2282974)
Conditions: HepG2 Attagene TRANS-FACTORIAL M19 internal marker reporter
Experimental: ATG_TRANS is a cell-based, multiplexed-readout assay that uses HepG2, a human liver cell line, with measurements taken at 24 hours after chemical dosing in a 24-well plate.ATG_M_19_TRANS is one of 30 assay component(s) measured or calculated from the ATG_TRANS assay. It is designed to make measurements of mRNA induction, a form of inducible reporter, as detected with fluorescence intensity signals by Reverse transcription polymerase chain reaction (RT-PCR) and Capillary electrophoresis technology.Data from the assay component ATG_M_19_TRANS was analyzed into 1 assay endpoint. This assay endpoint, ATG_M_19_TRANS, was analyzed in the positive analysis fitting direction relative to DMSO as the negative control and baseline of activity. Using a type of inducible reporter, measures of mRNA for gain-of-signal activity can be used to understand the background control at the transcription factor-level as they relate to the gene . Furthermore, this assay endpoint can be referred to as a secondary readout, because this assay has produced multiple assay endpoints where this one serves a background control function. To generalize the intended target to other relatable targets, this assay endpoint is annotated to the background measurement intended target family, where the subfamily is internal marker.
Human liver HepG2 cells are transiently transfected with multiple reporter transcription units (MRTUs) in 6-well plates using FuGene 6 reagent (Roche; 3 ml FuGene/1 mg DNA). The MRTU constructs are regulated by a cis-regulating element (promoter). […] A major difference between the CIS and TRANS system is that in CIS activities of endogenous TFs are measured, whereas the TRANS assay evaluates changes in activities of exogenous, chimeric NR-Gal4 proteins. […] At the end of 24 hour incubation, total RNA was isolated using TriZol reagent (Invitrogen). The isolated RNA is then reverse-transcribed using oligo(dT) primer and Mo-MLV reverse transcriptase (Invitrogen) with DNAse I (Ambion) treatment for 30 min. The one-tenth of the produced cDNA was amplified by PCR using Taq DNA polymerase (Invitrogen) and two reporter sequence-specific primers. The PCR products were fluorescently labeled by primer extension with 6-arboxyfluorescein (6-FAM) 5'-labeled reporter sequence-specific primer (2 min at 95 C, 20 s at 68 C and 10 min at 72 C) and these products were digested with 5U of HpaI (New England Biolabs) for 2h at 37 C. The fragments were purified using Qiaquick PCR columns (Qiagen), analyzed on an ABI 3130xL genetic analyzer (Applied Biosystems) with peak positions identified by using a set of X-rhodamine (ROX)-labeled MapMarker1000 molecular weight standards (BioVentures). The raw capillary electrophoresis data was processed using Attagraph software (Attagene).

outcome, inactive:
CC(CC=O)c1ccccc1 (stereo not given), CCOC(=O)c1ccc(N(C)C)cc1, NC(=O)c1ccccc1O, CC1=NN(c2cc(S(=O)(=O)O)ccc2Cl)C(=O)C1N=Nc1ccccc1 (stereo not given), O=C1c2cccc(O)c2C(=O)c2c(O)cc(CO)cc21, C=COCCCC, Cc1ccc(N)c([N+](=O)[O-])c1, O=C1CCCC(=O)O1, C#CC1(O)CC[C@H]2[C@@H]3CCC4=CCCC[C@@H]4[C@H]3CC[C@@]21C (stereo not given in full), COc1cc(C)ccc1C(C)C, CC(C)CCCC(C)CC=O (stereo not given), CNC(=S)NN, OCCN(CCO)c1ccccc1, Cn1c([N+](=O)[O-])cnc1COC(N)=O, COC(=O)c1cc(Cl)ccc1[N+](=O)[O-], Cc1ccc(C(C)(C)C)cc1, N[C@H]1C(O)O[C@H](CO)[C@H](O)[C@@H]1O (stereo not given in full), [Cl][Nd]([Cl])[Cl], O=C(C(Cl)Cl)N1CCOC12CCCCC2, CC(C)(C)c1n[nH]c(=O)n(N)c1=O, CC(=O)Oc1ccc(C)cc1, C=CC(=O)OCCOC1C2CCC1C1CC=CC12 (stereo not given), CC(C)(c1cc(Br)c(OCCO)c(Br)c1)c1cc(Br)c(OCCO)c(Br)c1, C=C[Si](C)(C)O[Si](C)(C)C=C, CCCc1ccc(OC)cc1, CCC(CO)CO, CCC(CC)C(=O)O, CC(=O)CC(N)=O, O=c1c2ccccc2oc2ccccc12, CC(CC=O)CCCC(C)(C)O (stereo not given), CCCCC(CC)COC(=O)c1ccccc1 (stereo not given), O=C1c2ccccc2C(=O)C1c1nc2ccccc2c(Br)c1O, CC(=O)OCC(=O)[C@@]12N=C(C)O[C@@H]1C[C@H]1[C@@H]3CCC4=CC(=O)C=C[C@]4(C)[C@H]3[C@@H](O)C[C@@]12C, CCc1c(C(=O)O)c(=O)cnn1-c1ccc(Cl)cc1, CC1=CC[C@H]2C[C@@H]1C2(C)C, CN(C)CCCN(C)C, O=C(O)c1cc(Cl)cc([N+](=O)[O-])c1Cl, CCCCCCCCCCCCCCCC(=O)OCC, O=C(/C=C/C=C/c1ccc2c(c1)OCO2)N1CCCCC1, CC(=O)Oc1ccc(C(C)=O)cc1
